Each structure is given as a SMILES string. This is part of a sample that, as a whole, favours compounds with a hit. Of some 83,000 tested, about 20% had one in any assay.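 Testing used 96-well plates and a 48-hour single-concentration exposure. Example: -40 means 40% of the starting cells died.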 Values without a mark were called inactive. Calls of active or inactive are those of the source.

For the experiment, the system named is IGROV1 ovarian. The experiment can be described thus: NCI-60 one-dose screen, 48 h (100 = growth as untreated, 0 = no growth, -100 = all killed). To be noted: 10 µM unless noted. The method, then: Growth inhibition of the IGROV1 human tumor cell line is measured as a screen for anti-cancer activity. Cells are grown in 96 well plates and exposed to the test compound for 48 hours. Compounds are tested at a single concentration, which is 10^-5 M for most compounds. The reported endpoint is percent growth (GI% or GIPRCNT), where numbers from 0 - 100% represent growth inhibition, and numbers from -100% - 0 represent cell death. For example, a value of 40 represents 60% growth inhibition. A value of 0 means no net growth occurred over the course of the experiment. A value of -40 indicates 40% of cells at the beginning of the experiment died by the end of the experiment. A value of -100 means all cells are dead at the end of the experiment.
NCI-60 Human Tumor Cell Lines Screen was performed using the standard one-dose NCI protocol, which is described in more detail at https://dtp.cancer.gov/discovery_development/nci-60/default.htm.
Compounds with GIPRCNT values below 10 were considered active. Activity score was based on GIPRCNT using the following formula: […]
Score is 0 for GIPRCNT values of 100 or above, 50 for GIPRCNT values of 0, and 100 for GIPRCNT values of -100.
For `c1ccc(-c2c(-c3ccccc3)[n+](Cc3ccc4ccccc4c3)c(-c3ccc(-c4nc5ccccc5s4)cc3)n2Cc2ccc3ccccc3c2)cc1`, the growth was -84.8% (active).

Consider `CC(O)CN(CC(C)O)c1ccc2c(c1)Cc1cc([N+](=O)[O-])ccc1-2` (stereo not given), for which the growth was 55.6%.

Regarding `C=C(C)[C@@H]1CC[C@]2(C(N)=O)CC[C@]3(C)[C@H](CC[C@@H]4[C@@]5(C)C/C(=C/c6ccco6)C(=O)C(C)(C)[C@@H]5CC[C@]43C)[C@@H]12`, the growth was 101%.

Take `COc1cc(-c2nc(C(=O)NCC(=O)NO)nn2-c2ccc(Cl)cc2)cc(OC)c1OC`: the growth was 112%.

`CCOc1cc2ncc(C#N)c(Nc3ccc(OCc4cccc(F)c4)c(Cl)c3)c2cc1NC(=O)CC1CCSS1` (stereo not given): the growth is -2.65% (active).

With `NC(=NCCCOc1ccc(Cl)cc1)Nc1ccc(C(F)(F)F)cc1`, the growth is -20.5% (active).

Take `Cn1c(NCCc2ccc(O)c(O)c2)nc2c1c(=O)n(Cc1ccc(Cl)c(Cl)c1)c(=O)n2C`: the growth is 32%.

Regarding `CCOC(=O)c1sc2nc(-c3cccc(O)c3)nc(N3CCOCC3)c2c1C`, the growth was 16.9%.

In the case of `CCOC(=O)n1cc(-c2nonc2-c2cn(C)c3ncccc23)c2ccccc21`, the growth was 54.2%.

For `Cc1ccc2oc(=O)cc(C3c4ccc([nH]4)C(c4cc(=O)oc5ccc(C)cc45)c4ccc([nH]4)C(c4cc(=O)oc5ccc(C)cc45)c4ccc([nH]4)C(c4cc(=O)oc5ccc(C)cc45)c4ccc3[nH]4)c2c1` (stereo not given), the growth is -20.1% (active).

As to `COc1cccc(-c2nc3sccn3c2-c2ccnc(NCCCNS(=O)(=O)c3c(Cl)cccc3Cl)c2)c1`, the growth is 72.1%.

As to `COc1ccc(/C=C2\Oc3cc(OCCCCN4CCCC4)ccc3C2=O)cc1`, the growth was 81.2%.

Turning to `Cc1ccc2c(C(C[N+](=O)[O-])c3ccccc3F)c(-c3ccccc3)[nH]c2c1` (stereo not given), the growth is 32%.

`Cc1cc(N2CCOCC2)nc(NCc2cc(Nc3ccnc4cc(Cl)ccc34)ccc2F)n1`: the growth is -14.1% (active).

Regarding `C#CC(F)(F)[C@]1(O)CC[C@H]2[C@@H]3CCC4=CC(=O)CCC4=C3[C@@H](c3ccc(C(C)=O)cc3)C[C@@]21C`, the growth is -34.3% (active).

As to `CC/C=C\C/C=C\C[C@H]1C/C=C2/C(=O)C=C[C@@H]2C/C=C\CCC(=O)O1`, the growth was 13.1%.

On to `c1csc(C2=NN3C(C2)c2ccccc2OC3c2ccncc2)c1` (stereo not given), for which the growth was 76.1%.

Regarding `O=C(CN(C(=O)Cn1c(=O)n2nnnc2c2ccccc21)c1ccccc1C(F)(F)F)Nc1ccc(C(F)(F)F)cc1`, the growth was 88.1%.

With `Fc1ccc(CNc2cccc3[nH]c(C(F)(F)F)nc23)cc1`, the growth is 109%.

Take `OC(c1cc2cc(Cl)c(Cl)cc2c2cc(C(F)(F)F)ccc12)C1CCCCN1` (stereo not given): the growth is -64.9% (active).

Turning to `Cc1c(/C=C/[N+](=O)[O-])ccc2c1[nH]c1ccccc12`, the growth was 101%.

Take `C(=N/Nc1ncc(-c2cc3cc(-c4ccccc4)ccc3o2)s1)/c1cccs1`: the growth is 102%.

Regarding `N#Cc1c(-c2ccc(Cl)cc2)nc(N/N=C/c2cccc(Br)c2)nc1N1CCOCC1`, the growth was 83.6%.

For `CCCN1CCN(c2ccc3nc(-c4ccc5nc(-c6ccc(OCC)cc6)[nH]c5c4)[nH]c3c2)CC1`, the growth is 52.1%.

For the compound `N#CCCN=Nc1c(O)[nH]c2ccc([N+](=O)[O-])cc12`, the growth was 99.6%.

Consider `COc1cc2c(cc1-c1c(C)noc1C)ncc1nc(C3CCCCC3)n([C@H](C)COC(F)F)c12`, for which the growth was 37.8%.

In the case of `O=C(CCl)Oc1ccc(-c2ccccc2)c(Br)c1`, the growth was 112%.

Take `CCC(=O)c1ccc(Cl)s1`: the growth is 118%.

As for `CC(C)CSc1nc(N)nc2c1ncn2C1OC(CO)C(O)C1O` (stereo not given), the growth is 93.4%.

Regarding `CCNC(=O)Oc1ccc(/C(=C(\C)c2ccc(Cl)cc2)c2ccc(OCCN3CCCCC3)cc2)cc1`, the growth was 56.8%.

In the case of `O=C(/C=C/c1ccccc1)c1ccc(O)c(CN2CCN(c3cc4c(cc3F)c(=O)c(C(=O)O)cn4C3CC3)CC2)c1`, the growth was 28.7%.

Regarding `COC(=O)c1ccc(Cn2cnc3c(N)ncnc32)cc1`, the growth is 126%.

In the case of `COc1cccc(-c2nc(SCC(=O)Nc3ccc(C(=O)/C=C/c4ccc(OC)c(OC)c4)cc3)[nH]c(=O)c2C#N)c1`, the growth is 103%.

Take `Cc1ccc(NC(=O)C2CCC(CN3CCN(C)CC3)CC2)cc1Nc1nccc(-c2cccnc2)n1` (stereo not given): the growth was 110%.

For the compound `CSc1nc(NCc2ccccc2)c(C#N)c(-c2cccc([N+](=O)[O-])c2)n1`, the growth was 99.9%.

As to `COc1ccc(Nc2c3c4c(cccc4[nH]c2=O)C(=O)c2ccccc2-3)cc1`, the growth is -11.9% (active).

For the compound `Oc1ccccc1-c1nnc(CNc2ccc(Cl)cc2)o1`, the growth is 25.9%.

As to `NNCCc1ccc(NC(=O)CCCc2ccc(/C=C/C(=O)NO)cc2)cc1`, the growth was 62.9%.

As to `O=[N+]([O-])c1ccc2c(c1)Cc1cc(F)ccc1-2`, the growth was 105%.

In the case of `O=C(N=Nc1c(O)[nH]c2ccc(Br)cc12)c1cc(-c2ccccc2)on1`, the growth was 101%.

Source of the values: PubChem BioAssay (NCI).
